Screening data deposited in PubChem BioAssay by National Center for Advancing Translational Sciences (NCATS).
Most compounds without a hit are left out; they make up all but 0.96% or so of the library.
A488 fluor = A488 region autofluorescence; AID 591; compound autofluorescence, A488 spectral region, dye equivalency; Compound Type: qHTS ECL - MLSMR; 59,000 compounds, 0.1% hits; max dye equivalency, M
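Read-out: relative fluorescence at 480/540 nm, expressed as Alexa 488 dye-equivalent concentration from a six-point A488 standard included per plate. Conditions: 100 mM Tris, pH 8.0; 15 min incubation, room temperature.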
Rhodamine autofl = compound fluoresces in the rhodamine spectral region | Rhodamine-region fluorescence, 547/598 nm, Tris buffer; stronger effect = higher value | max dye-equivalent concentration, M | 59,000 compounds, 0.05% hits | AID 594; in the data active = max dye-equivalent concentration above about 11 nM; inconclusive = between about 1.1 nM and that limit
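qHTS spectral profiling of compounds without any target or enzyme present, in pH 8.0 Tris buffer; plates were read after a 15-minute room-temperature incubation using the rhodamine-region filter set.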
TexasRed autofl = compound fluoresces in the Texas Red spectral region; Compound fluorescence, Texas Red channel, 547/618 nm; stronger effect = higher value; max dye-equivalent concentration, M; 59,000 compounds, 0.06% hits; in the data active = max dye-equivalent concentration above about 10 nM; inconclusive = between about 1.1 nM and that limit
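Spectral interference profiling: each compound concentration's relative fluorescence, read with a 547 nm excitation and 618 nm emission filter pair, was normalized to a per-plate Texas Red standard curve.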
Resorufin fluor = compounds fluorescent in resorufin spectral region; max dye-equivalent concentration, M; 59,000 compounds, 0.04% hits; Compound fluorescence, resorufin region 547/598 nm, buffer; stronger effect = higher value; AID 588
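Intrinsic fluorescence profiled in the resorufin window (ex 547 nm, em 598 nm) after 15 min at room temperature in pH 8.0 Tris buffer (100 mM); responses normalized against a six-point resorufin standard series as dye-equivalent concentration.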
Fluorescein autfl = compound fluoresces in the fluorescein spectral region | Compound autofluorescence, 480/540 nm, fluorescein-equivalent; stronger effect = higher value | 59,000 compounds, 0.91% hits | max fluorescein-equivalent concentration, M; in the data active = max fluorescein-equivalent concentration above about 10 nM; inconclusive = between about 1.1 nM and that limit
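Library compounds, added at multiple concentrations to pH 8.0 Tris buffer (100 mM), incubate 15 min at room temperature before CCD imaging at 480 nm excitation and 540 nm emission.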
A647 autofl = compound autofluorescence in A647 spectral region; 59,000 tested, under 10 active; AID 592; Compound fluorescence, A647 channel (570/671 nm), Tris buffer; max dye-equivalent concentration, M;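 also: values scaled relative to a standard on each plate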
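Each compound's intrinsic fluorescence at 570 nm excitation and 671 nm emission is measured across its concentration series in 100 mM Tris, pH 8.0, after 15 min at room temperature, and reported relative to an A647 curve.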
The depositor's hits bear a star; i = inactive; ? = inconclusive; ! = not active in a repeat. Unless noted, no rule for the calls is given here.

SMILES	A488 fluor	Rhodamine autofl	TexasRed autofl	Resorufin fluor	Fluorescein autfl	A647 autofl
CCc1cccc2c3c([nH]c12)[C@](CC)(CC(=O)O)OCC3	i	i	i	i	?	4.8e-08
COc1ccc(C(=O)N2CCC3(CCN(C(=O)Nc4cccc(C#N)c4)CC3)CC2)cc1	i	i	i	i	i	2.9e-09
CCCC(=O)Nc1ccc(NC(=O)c2ccccc2Cl)nc1	i	i	i	i	1.1e-08M*	1e-09
Cc1cc(C)n(C(=O)COc2c(C)cccc2C)n1	i	i	i	i	?	3.9e-08
N#CC(C(=O)NC1CCCCC1)c1nc2ccccc2nc1N1CCN(c2ccc(F)cc2)CC1 (stereo not given)	2e-08M*	i	i	i	3.5e-07M*	3e-09
O=[n+]1c2c(n([O-])c3cc(F)ccc31)CCCC2	i	i	i	i	i	1e-08
CN[C@@H]1[C@H](O)[C@H](NC)[C@@H]2O[C@]3(O)C(=O)C[C@@H](C)O[C@H]3O[C@@H]2[C@H]1O	i	i	i	i	i	2.3e-08
C=C[C@@H]1CN2CC[C@@H]1C[C@H]2[C@H](O)c1ccnc2ccc(OC)cc12	i	i	i	i	i	7e-09
O=C(O)CCc1c2ccc(=O)c(O)c-2oc2c(O)c(O)ccc12	i	i	i	i	1.1e-08M*	1e-09
CCOC(=O)c1sc(N)c(C#N)c1CSc1nc2ccc(OCC)cc2[nH]1	i	i	i	i	i	6.6e-09
C=CCOn1c(=O)c(-c2ccc(OC)cc2)[n+]([O-])c2ccccc21	i	i	?	i	i	1e-09
Cc1nnc2sc(-c3ccc(NC(=O)c4cccnc4)cc3)nn12	i	i	?	i	?	4.9e-08
Cc1c(C2Nc3ccccc3NC3=C2C(=O)CC(C)(C)C3)cnn1C (stereo not given)	i	i	i	i	1.1e-08M*!	6.8e-09
N#Cc1c(C(F)(F)F)cc(-c2ccccc2)nc1SCc1nc(N)nc(N2CCOCC2)n1	i	i	i	i	1.6e-08M*	1e-09
CCOC(=O)c1c(C)oc2c1c(/C=N/c1ccccn1)c(O)c1ccccc12	i	i	i	i	2.2e-08M*	1e-09
Cc1nnc(SCc2ccccc2)n1N	i	i	i	i	i	2.9e-08
CN(C)CCCNC(=O)c1ccc(-c2ccccc2)cc1	i	i	i	i	?	3.9e-08
N#CC(C(=O)NC1CCCCC1)c1nc2ccccc2nc1N1CCCCC1 (stereo not given)	i	i	i	i	?	2.2e-08
CCN1C(=O)/C(=C2\C=Cc3ccccc3N2CC)OC1=S	3.8e-08M*	2.2e-08M*	?	2.2e-08M*	8e-07M*	1.1e-08
C=CCn1c(O)c(CN2CCN(Cc3ccccc3)CC2)c(C)c(C#N)c1=O	i	i	i	i	2.1e-08M*	1e-09
CN1C[C@H](C(=O)N[C@]2(C)O[C@@]3(O)[C@H]4CCCN4C(=O)[C@@H](Cc4ccccc4)N3C2=O)C[C@H]2c3cccc4[nH]cc(c34)C[C@@H]21	i	i	i	i	?	2.8e-09
COc1cccc(C2C=C(c3ccc(Br)s3)Nc3ncnn32)c1OC (stereo not given)	i	i	i	i	1.5e-08M*	1e-09
CCCCCCCCCCCCC/C=C\[C@H](O)[C@H](N)CO	i	i	i	i	?	2.4e-08
CO[C@@H]1/C=C\O[C@]2(C)Oc3c(C)c(O)c4c(O)c(cc(O)c4c3C2=O)NC(=O)/C(C)=C\C=C/[C@H](C)[C@@H](O)[C@H](C)[C@H](O)[C@H](C)[C@H](OC(C)=O)[C@@H]1C	i	i	i	i	i	1e-09
CC(=O)[C@H]1[C@@H]2C(=O)N(c3cccc(Cl)c3)C(=O)[C@@H]2[C@H]2c3ccccc3C=CN21	i	i	i	i	1.8e-08M*	1e-09
SMILES	A488 fluor	Rhodamine autofl	TexasRed autofl	Resorufin fluor	Fluorescein autfl	A647 autofl
N[C@@H]1[C@@H]2[C@@H]3C[C@H]4N(CC[C@@]14C(=O)C(=O)O)CC3=CCO[C@@H]2CC(=O)O	i	i	i	i	1e-08M*	2.2e-09
COc1cccc(C2C3CN(C)CC=C3C(C#N)=C(N)C2(C#N)C#N)c1OC (stereo not given)	?	i	i	i	5.2e-08M*	2.6e-08
CC(=O)[C@H]1[C@H]2[C@H](C(=O)[C@@H]3OC[C@H]2O3)[C@@H]2c3ccccc3C=CN12	i	i	i	i	?	1.6e-08
COC(=O)/C=c1/sc2n(c1=O)CCN=2	i	i	i	i	i	1.8e-08
CC(=Nc1ccc(O)cc1)c1sc2ccccc2c1O	?	i	?	i	1e-07M*	4.7e-09
O=C(O)CCCC[C@@H]1SC[C@H]2NC(=O)N[C@H]12	i	i	i	i	i	1e-09
CCOn1c(=O)c(-c2cc3ccccc3o2)[n+]([O-])c2ccccc21	?	i	i	i	1.3e-07M*	1.4e-08
CCCC1C2CN(C(C)C)CC=C2C(C#N)=C(N)C1(C#N)C#N (stereo not given)	?	i	?	i	5.1e-08M*	1.3e-08
Cc1ccc2c(c1)c(C)c(C)n2CC(O)CN1CCOCC1 (stereo not given)	i	1.2e-08M*	6.4e-08M*	?	1.4e-08M*	3.9e-08
COC(=O)c1c(=O)n(O)c2ccc(OC)cc2[n+]1[O-]	?	i	i	i	3.6e-08M*	2e-09
COc1ncc2nc(-c3cn(C)c4ccccc34)c(=O)n(-c3ccccc3)c2n1	i	i	i	i	1.5e-08M*	6.3e-09
Cc1ccccc1-n1c(=O)/c(=C\c2ccco2)s/c1=C(/C#N)C(=O)Nc1ccccc1	i	i	i	i	1.4e-08M*	1e-09
O=c1cc(-c2ccccc2)oc2cc(O[C@H]3O[C@H](CO)[C@@H](O)[C@H](O)[C@@H]3O)c(O)c(O)c12	i	i	i	i	i	1.4e-08
Fc1ccccc1N1CCN(c2nc3ccccc3n3nnnc23)CC1	i	i	i	i	1.6e-08M*	3.1e-08
O=C(NC[C@@H]1CCCCN1)c1cc(OCC(F)(F)F)ccc1OCC(F)(F)F	i	i	?	i	?	4e-09
C#C[C@]1(O)CC[C@@H]2[C@H]3CCC4=CCCC[C@@H]4[C@@H]3CC[C@@]21C	i	i	?	i	?	3.4e-09
Cc1cccc(-n2c(O)c(C=Nc3c(C)n(C)n(-c4ccccc4)c3=O)c3ccccc3c2=O)n1	?	i	i	i	5.7e-08M*	1e-09
